Rab9 prom act: Rab9 promoter activation | Huh7 Rab9 promoter-luciferase reporter, luminescence, 24 h | 2.8% of 320,000 active | Potency, µM (highest dose often 9.22 µM), for inactives: at the top dose activation, negative = inhibition, usual class: activators; further: % of control where 0% means no effect; nearly all actives have a fitted effect of over 60% in size
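Luminescence read-out: Huh7 cells stably expressing Rab9-luciferase, treated 24 h with compound at 37 °C, then lysed with luciferase reagent for 10 min at ambient before reading.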
SMN2 splice up: SMN2 splice variant enhancement | HEK293 SMN2-luciferase splicing reporter, luminescence, 30-36 h | Potency, µM (top dose mostly 46.1 µM), without a hit: at the highest dose activity change, positive = activation, hits mostly activators | 2.8% of 210,000 active; further: % of control where 0% means no effect; nearly all actives have a fitted effect of over 55% in size
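HEK293 cells carry an SMN2 minigene-luciferase reporter in which exon 7 inclusion puts luciferase in frame. Cells were seeded at 2000 cells/well, attached for 10-12 hours, then exposed to compounds for 30-36 hours at 37C before ONE-Glo luminescence.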
KinaseGlo FLuc: counter-screen: inhibitors of Kinase-Glo firefly luciferase; Potency, µM (doses to about 38.3 µM), inactives show at the highest dose activity change, negative = inhibition, actives largely listed as inhibitors; Q27757; Kinase-Glo luciferase, ATP luminescence, 8 min; 0.28% of 200,000 active; further: on the % scale 0 is the no-effect control and ±100 the full control effect; nearly all actives have a fitted effect of over 60% in size
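Recombinant Kinase-Glo luciferase, 10 uM ATP (linear range), luciferin; imidazole pH 7.2 / KCl / MgCl2 / Tween / BSA buffer; 8 min RT; luminescence.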
FLuc counter: inhibits or activates purified firefly luciferase, miR-21 counter-screen | 6.9% of 360,000 active | purified FLuc, Km substrates, luminescence inhibition | AID 588342 | P08659 | Potency, µM (doses to about 57.5 µM), inactives show at the highest dose activity change, negative = inhibition, actives largely listed as inhibitors;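 further: plate controls were vehicle for no effect and reference inhibitor for full effect; nearly all actives have a fitted effect of over 55% in size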
Target sequence (P08659 whole entry, looked up): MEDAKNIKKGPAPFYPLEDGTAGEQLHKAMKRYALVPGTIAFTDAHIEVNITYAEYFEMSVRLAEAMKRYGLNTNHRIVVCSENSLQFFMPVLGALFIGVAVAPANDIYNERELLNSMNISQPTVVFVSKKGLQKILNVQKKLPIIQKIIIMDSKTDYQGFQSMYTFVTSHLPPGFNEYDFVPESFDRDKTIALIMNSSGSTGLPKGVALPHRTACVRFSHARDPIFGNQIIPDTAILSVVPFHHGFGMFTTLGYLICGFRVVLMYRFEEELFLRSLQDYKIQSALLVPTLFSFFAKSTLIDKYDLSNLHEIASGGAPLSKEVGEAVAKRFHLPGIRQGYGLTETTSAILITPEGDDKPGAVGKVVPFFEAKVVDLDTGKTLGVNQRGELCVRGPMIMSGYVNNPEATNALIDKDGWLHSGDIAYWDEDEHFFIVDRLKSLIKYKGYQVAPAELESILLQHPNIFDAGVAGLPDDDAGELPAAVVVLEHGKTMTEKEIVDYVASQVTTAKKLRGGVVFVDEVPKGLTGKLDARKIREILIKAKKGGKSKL
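Biochemical qHTS of compounds, final roughly 60 µM downward over six points, against 10 nM purified firefly luciferase using Km concentrations of substrates (10 uM D-luciferin, 10 uM ATP) in Tris acetate pH 7.5 buffer; luminescence output.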
NPC1 promoter act: activators of NPC1 promoter; Huh7 NPC1 promoter luciferase reporter, 24 h; 2.4% of 320,000 active; Potency, µM (series often up to 9.22 µM), for inactives: at the top dose activation, actives largely listed as activators; further: % of control where 0% means no effect; nearly all actives have a fitted effect of over 60% in size
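Luminescence read-out of NPC1 promoter-driven luciferase in stably transfected Huh7 cells; compounds delivered in DMSO and left 24 h at 37C, 5% CO2, qHTS titration format.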
Active calls of the source: *; ? = inconclusive; · = no result shown; [ ] = remark or other dose. In the library only some 7.3% were active in any assay of this set; here they are far more common. The call rests on the fitted dose curve; in most records, active means well fitted curve in the direction sought with a large enough effect; inconclusive means small, poorly fitted or top-dose-only effect, or another doubt; inactive means no such curve, though single readings can be large; an effect the other way counts as inactive or inconclusive. Potency means the concentration at half of the fitted maximal effect.

SMILES	Rab9 prom act	SMN2 splice up	KinaseGlo FLuc	FLuc counter	NPC1 promoter act
Fc1ccc(C(Nc2ccccc2Cl)c2nnc(-c3ccccc3Cl)o2)cc1 (stereo not drawn)	·	-17%	·	-19%	·
Cc1ccc(N/N=C/c2ccncc2)cc1	3.2µM*	·	·	12µM*	?
Cc1ccn2cc(CCNS(=O)(=O)c3ccc4c(c3)OCCO4)nc2c1	-2%	-3%	-1%	1%	-1%
O=C(O)c1cccc(NC(=S)NC(=O)c2ccc3ccccc3c2)c1	?	·	·	1.3µM*	?
S=C(c1ccc(-c2ccc(Cl)cc2Cl)o1)N1CCCC1	?	·	·	11µM*	?
COc1cc(/C=N/NC(=O)c2cccc([N+](=O)[O-])c2)ccc1OCc1ccccc1	1%	0%	0%	10%	-2%
Cc1cccc(N2CCN(S(=O)(=O)c3cc(C(=O)Nc4ccccc4Cl)ccc3F)CC2)c1C	·	·	·	-1%	·
Cc1ccc(NC(=O)CC(=O)Nc2ccc(C)cc2C)c(C)c1	-6%	·	·	1%	1%
CCN(CC)c1ccc(Nc2cc3n(c(=O)n2)CCc2cc(OC)c(OC)cc2-3)cc1	17%	·	·	24µM*	1%
COc1ccc(-c2ccn(-c3cccc(F)n3)n2)cc1	2.2µM*	-55%	-7%	15µM*	3.2µM*
CCN(CC)S(=O)(=O)c1cccc(N=Nc2sc(N)nc2C)c1	-3%	·	·	-3%	-2%
CCCOc1ccc(C(CC(=O)O)NC(=O)c2sc3ccccc3c2Cl)cc1 (stereo not drawn)	20%	·	4%	15µM*	-1%
CCN(CC)C(=O)c1sc2c(c1C)c(=O)n(-c1ccc(OC)cc1OC)c(=O)n2CC(=O)c1ccc(Cl)cc1	·	·	·	-1%	·
COc1ccc(CCNC(=O)C2CC(c3ccccc3[N+](=O)[O-])=NO2)cc1 (stereo not drawn)	?	27%	1%	19µM*	?
COc1cccc(/C=C(\C#N)c2nc3ccc(C)cc3[nH]2)c1	·	24%	·	3.4µM*	·
Cc1ccnc(NC(=O)c2ccccc2NC(=O)c2ccccc2)c1	0%	·	·	?	-2%
CC(=O)NCCc1nc2cc(NC(=O)Nc3ccccc3)ccc2n1C	4µM*	·	·	6.7µM*	2.2µM*
CCCCCSc1nnc2c(n1)OC(CC)Nc1ccc(Br)cc1-2 (stereo not drawn)	·	4%	·	?	·
COc1ccc(OC)c(NC(=O)C(C)n2c(=O)cc(C)c3c(C)nn(-c4ccccc4)c32)c1 (stereo not drawn)	·	·	·	4%	·
Cc1ccc(N=Cc2c(O)ccc3ccccc23)cc1F	4%	19%	-2%	?	5%
Cc1ccn2c(NC3CCCC3)c(-c3ccsc3)nc2c1	-7%	-30%	-1%	24µM*	1%
O=C(Nc1ccc2c(c1)OCO2)c1ccc(CN2CCOCC2)cc1	29%	-5%	0%	15µM*	?
COc1ccc(-c2nc(-c3ccccc3)c(Nc3c(C)cccc3C)o2)cc1	·	15%	-3%	·	·
O=S(=O)(Nc1cccc(-c2ccc(N3CCCCCC3)nn2)c1)c1ccccc1F	?	·	·	19µM*	16%
COc1ccc(NCc2cc3ccc(OC)cc3n(CC(=O)Nc3ccc(C)c(C)c3)c2=O)cc1	·	·	·	1%	·
SMILES	Rab9 prom act	SMN2 splice up	KinaseGlo FLuc	FLuc counter	NPC1 promoter act
C=CCc1c(C)nc(C)nc1N/N=C/c1ccc(N(C)C)cc1	-18%	-14%	-1%	-3%	-8%
CCc1nn(CC(=O)Nc2c(C)cccc2C)c(=O)c2cc3sccc3n12	·	-4%	·	-2%	·
Oc1csc(Cc2nc(-c3ccc(Br)cc3)cs2)n1	3.5µM*	?	3%	?	3.2µM*
Nc1c(N)c2ccccc2oc1=O	1%	3%	4%	-13%	8%
COc1ccccc1NC(=O)c1cc2cc(Br)ccc2oc1=N	-1%[1.84 µM]	·	·	4.8µM*	26%
CCCc1nnc(NC(=O)c2cc3ccccc3o2)s1	4µM*	·	·	13µM*	3.5µM*
O=c1c(Cl)c(Nc2cccc(Cl)c2)cnn1-c1nc2ccccc2s1	?	10µM*	-8%	4.8µM*	?
COc1ccc(-c2nnc(N(C)C(=O)c3cccnc3)s2)cc1	?	16%	-1%	13µM*	?
COc1ccc(C2(CNC(=O)C(=O)Nc3ccccc3C)CCCC2)cc1OC	·	-2%	·	5%	·
COc1cc(/C=N/N(C)C)ccc1OC(=O)c1cccs1	10%	2%	1%	27µM*	-6%
COc1ccc(C(=O)NCC2OCCc3ccccc32)cc1OC (stereo not drawn)	11%	3%	-2%	-3%	-3%
O=C(N/N=C/c1ccc(O)cc1)c1cc(C2CC2)[nH]n1	2%	·	·	-18%	0%
CC(=O)Nc1cccc(NC(=O)COc2ccc3c(c2)OCO3)c1	28%	·	·	9.5µM*	5%
COc1cccc(NC(=O)Nc2cc(-c3cn4cccnc4n3)ccc2C)c1	·	12%	·	-15%	·
O=[N+]([O-])c1ccc(/C=N/Nc2ccc3ccccc3c2)o1	?	9%	15%	11µM*	?
Cc1ccc(NC(=O)Nc2ccccc2)cc1[N+](=O)[O-]	?	13µM*	-4%	8.5µM*	?
O=C(COCc1cc(-c2ccc(F)cc2)on1)Nc1cc(Cl)ccc1O	·	3%	·	-2%	·
CN(Cc1ccccc1)C(=O)c1ccc2c(c1)OCCO2	4%	7%	-2%	-5%	1%
N#Cc1cccc(CS(=O)(=O)c2ccccc2)c1	·	-3%	1%	·	·
Cc1ccc(-c2csc(NC(=O)CSc3nc(C)cs3)n2)cc1	22%	14µM*	0%	?	?
Oc1ccc(-c2nc3ccccc3s2)c(O)c1	4µM*	·	·	6µM*	2.8µM*
O=C(Cc1nc2ccccc2[nH]1)c1cccc([N+](=O)[O-])c1	6%	·	·	24µM*	?
CCN(C(=O)C1=COCCO1)c1nc2c(C)cccc2s1	?	·	·	15µM*	29%
Fc1ccc2c(Cl)c(-c3nnc(-c4cccs4)o3)sc2c1	0.56µM*	4.5µM*	-9%	0.19µM*	1.4µM*
Oc1ccc(COc2cccc3ccccc23)c2cccnc12	-9%	·	·	-7%	0%
SMILES	Rab9 prom act	SMN2 splice up	KinaseGlo FLuc	FLuc counter	NPC1 promoter act
Cc1ccn2cc(C(=O)Nc3ccccc3N3CCOCC3)nc2c1	17%	-3%	-3%	15µM*	21%
O=[N+]([O-])c1ccc(/C=N/Nc2nc(NCc3ccccc3)nc(N3CCOCC3)n2)cc1	-3%	1%	-5%	0%	0%
CCN(CC)c1ccc2nc3c4ccccc4c(=O)cc-3oc2c1	1.1µM*	·	·	0.48µM*	0.56µM*
CCCn1c(NCc2ccc(N(C)C)cc2)nc2ccccc21	10%	12%	0%	?	13%
O=C(Oc1ccc2ccc(=O)oc2c1)c1ccc([N+](=O)[O-])cc1	2%	·	·	-5%	-2%
c1ccc2c(-c3nc(-c4ccncc4)no3)cccc2c1	?	?	3%	11µM*	?
CN(Cc1ccon1)Cc1cn(C)nc1-c1cccc(Cl)c1	?	·	-1%	5.4µM*	?

Bioassay records as filed in PubChem BioAssay.
